Test results taken from the supplement of paper PMC7156485.

What was measured:
Conditions in all cases: concentration: 10 µM; 24 h
[1] = test system: HCC1569; assay: cell number relative to DMSO (% of DMSO); higher = more cells (less growth inhibition / toxicity)
Method in brief: (§1)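 Cell number or H1.0 nuclear intensity appears as percent of the plate control, based on the median of replicates. Measurements came from HCC1569 and TDF cells exposed in triplicate to compounds at 10 µM for 24 h at 37 °C, then imaged in six fields per well at ×10. Positional effects were smoothed out of HCC1569 values.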

[2] = test system: TDF; assay: as above
Method in brief: as §1

[3] = test system: TDF; assay: H1.0 immunofluorescence intensity relative to DMSO (% of DMSO); higher = stronger H1.0 induction, active = 120 or more
Method in brief: as §1

[4] = test system: HCC1569; assay: H1.0 immunofluorescence intensity relative to DMSO (% of DMSO); higher = stronger H1.0 induction, active = 140 or more
Method in brief: as §1
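Throughout, for H1.0 immunofluorescence intensity relative to DMSO: TDF is a line of transformed human dermal fibroblasts of mesenchymal origin.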
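Throughout, for cell number relative to DMSO: TDF denotes transformed human dermal fibroblasts of mesenchymal origin.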

Row | Compound | cell number [1] | cell number [2] | H1.0 immunofluorescence intensity [3] | H1.0 immunofluorescence intensity [4]
1 | Cn1cc(C=C2C(=O)Nc3ccc(S(N)(=O)=O)cc32)c2ccccc21 [Syk Inhibitor] | 84.1 | 95.3 | 82.7 (inactive) | 132 (inactive)
2 | CCCCCCCCCCCCCCCC(O)C(N)CO (racemic) [DL-Dihydrosphingosine] | 103 | 101 | 96.2 (inactive) | 100 (inactive)
3 | O=C1NC(=O)C(=Cc2ccc3c(c2)OC(F)(F)O3)S1 [PI 3-KbInhibitor II] | 100 | 96.8 | 103 (inactive) | 112 (inactive)
4 | CC=CC(=O)N(CC)c1ccccc1C [Crotamiton] | 103 | 98.5 | 101 (inactive) | 104 (inactive)
5 | Cc1ccc(NC(=O)CCCCCC(=O)Nc2ccccc2N)cc1 [N~1~-(2-aminophenyl)-N~7~-(4-methylphenyl)heptanediamide] | 96.1 | 70.6 | 113 (inactive) | 214 (active)
6 | Cl.c1ccc(CN2CCC3(CCCc4ccccc43)CC2)cc1 [L-687,384 hydrochloride] | 103 | 96 | 93.7 (inactive) | 103 (inactive)
7 | CCOC(=O)C=Cc1ccc(O)c(OC)c1 [Ferulic acid ethylester] | 98.3 | 95.4 | 90.2 (inactive) | 93.6 (inactive)
8 | COC(=O)C1=C(C)NC(C)=C(C(=O)OCCN(C)Cc2ccccc2)C1c1cccc([N+](=O)[O-])c1.Cl (stereo not drawn) [Nicardipine hydrochloride] | 96.7 | 103 | 99.2 (inactive) | 100 (inactive)
9 | CCCCCC#CCC#CCC#CCC#CCCCC(=O)O | 104 | 96.2 | 98.2 (inactive) | 101 (inactive)
10 | CC(C)n1cnc2c(NCc3ccccc3)nc(NCCO)nc21 [N9-Isopropylolomoucine] | 46 | 105 | 95 (inactive) | 314 (active)
11 | CCCCOC(=O)NS(=O)(=O)c1sc(CC(C)C)cc1-c1ccc(Cn2c(CC)nc3c(C)cc(C)nc32)cc1 | 99.7 | 106 | 84.8 (inactive) | 100 (inactive)
12 | Cc1cc(Nc2cc(N3CCN(C)CC3)nc(Sc3ccc(NC(=O)C4CC4)cc3)n2)n[nH]1 [Tozasertib] | 70.4 | 46.5 | 99.2 (inactive) | 156 (active)
13 | CC(CCC(=O)NCCS(=O)(=O)O)C1CCC2C3C(O)CC4CC(O)CCC4(C)C3CC(O)C12C (stereo not drawn) [Taurocholic acid] | 101 | 104 | 97.8 (inactive) | 111 (inactive)
14 | CC1CCC2(C(=O)O)CCC3(C)C(=CCC4C5(C)CCC(O)C(C)(C)C5CCC43C)C2C1C (stereo not drawn) [Ursolic acid] | 100 | 101 | 97.5 (inactive) | 93.7 (inactive)
15 | C=CC1(C)CCC2C(=CCC3C(C)(C(=O)O)CCCC23C)C1 (stereo not drawn) [(4alpha,13alpha)-pimara-7,15-dien-18-oic acid] | 102 | 101 | 99 (inactive) | 86.6 (inactive)
16 | O=C(Nc1cc(Cl)cc2c1[nH]c1cnccc12)c1cccnc1 [IKK Inhibitor X] | 98.7 | 91.8 | 101 (inactive) | 106 (inactive)
17 | CCC(C)SSc1ncc[nH]1 (stereo not drawn) [2-(sec-butyldisulfanyl)-1H-imidazole] | 83.7 | 105 | 87.7 (inactive) | 107 (inactive)
18 | O=C1CN(N=Cc2ccc(-c3ccc([N+](=O)[O-])cc3)o2)C(=O)[N-]1.[Na+] [Dantrolene sodium] | 100 | 97 | 100 (inactive) | 102 (inactive)
19 | CC12C=CC(=O)C=C1CCC1C2C(=O)CC2(C)C1CCC2(O)C(=O)CO (stereo not drawn) [Prednisone] | 101 | 106 | 86.2 (inactive) | 122 (inactive)
20 | CC1C2CCC3C4CC=C5CC(N(C)C)CCC5(C)C4CCC32CN1C (stereo not drawn) [Conessine] | 103 | 104 | 109 (inactive) | 113 (inactive)
21 | Cl.NC1(C(=O)O)CCCCC1 [1-Amino-1-cyclohexanecarboxylic acid hydrochloride] | 100 | 106 | 95.3 (inactive) | 86.6 (inactive)
22 | CN(C)CCC=C1c2ccccc2COc2ccc(CC(=O)O)cc21 [Olopatadine] | 102 | 106 | 90.3 (inactive) | 102 (inactive)
